# Test results published in the supplement of paper PMC8728848.
# The entries come from a sample that favours the strongest signals as a whole.
# Legend:
# Experiment in all cases: glycan array binding signal (z-score within array); higher = stronger binding
# Conditions in all cases: glycan notation: IUPAC condensed, linker removed
# [1] = biological target: Fuc(a1-2)Gal(b1-3)GlcNAc(b1-2)Man(a1-3)[Fuc(a1-2)Gal(b1-3)GlcNAc(b1-2)Man(a1-6)]Man(b1-4)GlcNAc(b1-4)GlcNAc
# Summary of the method: (§1)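 From the Consortium for Functional Glycomics database, 3228 arrays were curated, keeping only those whose protein sequence was available. Binding is given as a within-array Z-score averaged across arrays sharing a protein sequence and across linkers. Negative Z-scores can be read as non-binding.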
# [2] = biological target: Fuc(a1-2)Gal(b1-3)[Fuc(a1-4)]GlcNAc(b1-2)Man(a1-3)[Fuc(a1-2)Gal(b1-3)[Fuc(a1-4)]GlcNAc(b1-2)Man(a1-3)]Man(b1-4)GlcNAc(b1-4)GlcNAc
# Summary of the method: as §1
# [3] = biological target: Fuc(a1-2)Gal(b1-4)GlcNAc(b1-3)Gal(b1-4)GlcNAc(b1-2)Man(a1-3)[Fuc(a1-2)Gal(b1-4)GlcNAc(b1-3)Gal(b1-4)GlcNAc(b1-2)Man(a1-6)]Man(b1-4)GlcNAc(b1-4)GlcNAc
# Summary of the method: as §1
# [4] = biological target: Fuc(a1-2)Gal(b1-4)GlcNAc(b1-3)GalNAc
# Summary of the method: as §1
# [5] = biological target: Fuc(a1-2)Gal6S(b1-3)GlcNAc6S
# Summary of the method: as §1
# [6] = biological target: Fuc(a1-2)[Gal(a1-3)]Gal
# Summary of the method: as §1
# [7] = biological target: Fuc(a1-2)[Gal(a1-3)]Gal(b1-3)GlcNAc(b1-2)Man(a1-3)[Fuc(a1-2)[Gal(a1-3)]Gal(b1-3)GlcNAc(b1-2)Man(a1-6)]Man(b1-4)GlcNAc(b1-4)GlcNAc
# Summary of the method: as §1
# [8] = biological target: Fuc(a1-3)[Gal(b1-4)]GlcNAc(b1-3)Gal(b1-4)[Fuc(a1-3)]GlcNAc
# Summary of the method: as §1
# [9] = biological target: Fuc(a1-3)[GalNAc(b1-4)]GlcNAc6S
# Summary of the method: as §1
# [10] = biological target: Gal(a1-4)Gal(b1-4)GlcNAc
# Summary of the method: as §1
# [11] = biological target: Gal(b1-3)GlcNAc(b1-2)[Gal(b1-3)GlcNAc(b1-6)]Man(a1-6)[Gal(b1-3)GlcNAc(b1-2)Man(a1-3)]Man(b1-4)GlcNAc(b1-4)GlcNAc
# Summary of the method: as §1
# [12] = biological target: Gal(b1-3)GlcNAc(b1-3)Gal(b1-3)GlcNAc
# Summary of the method: as §1
# [13] = biological target: Gal(b1-3)GlcNAc(b1-3)Gal(b1-4)Glc
# Summary of the method: as §1
# [14] = biological target: Gal(b1-3)[GlcNAc(b1-6)]GalNAc
# Summary of the method: as §1
# [15] = biological target: Gal(b1-4)GlcNAc(b1-2)Man(a1-3)[Gal(b1-4)GlcNAc(b1-2)Man(a1-6)]Man(b1-4)GlcNAc(b1-4)GlcNAc
# Summary of the method: as §1
# [16] = biological target: Gal(b1-4)GlcNAc(b1-2)Man(a1-3)[Gal(b1-4)GlcNAc(b1-2)Man(a1-6)][GlcNAc(b1-4)]Man(b1-4)GlcNAc(b1-4)[Fuc(a1-6)]GlcNAc
# Summary of the method: as §1
# [17] = biological target: Gal(b1-4)GlcNAc(b1-3)Gal(b1-3)GalNAc
# Summary of the method: as §1
# [18] = biological target: Gal(b1-4)GlcNAc(b1-3)Gal(b1-4)GlcNAc(b1-3)Gal(b1-4)GlcNAc(b1-3)Gal(b1-4)GlcNAc(b1-2)Man(a1-3)[Gal(b1-4)GlcNAc(b1-3)Gal(b1-4)GlcNAc(b1-3)Gal(b1-4)GlcNAc(b1-3)Gal(b1-4)GlcNAc(b1-2)Man(a1-6)]Man(b1-4)GlcNAc(b1-4)GlcNAc
# Summary of the method: as §1
# [19] = biological target: Gal(b1-4)GlcNAc(b1-3)Gal(b1-4)GlcNAc(b1-3)Gal(b1-4)GlcNAc(b1-3)Gal(b1-4)GlcNAc(b1-2)Man(a1-3)[Gal(b1-4)GlcNAc(b1-3)Gal(b1-4)GlcNAc(b1-3)Gal(b1-4)GlcNAc(b1-3)Gal(b1-4)GlcNAc(b1-2)Man(a1-6)]Man(b1-4)GlcNAc(b1-4)[Fuc(a1-6)]GlcNAc
# Summary of the method: as §1
# [20] = biological target: Gal(b1-4)GlcNAc(b1-3)Gal(b1-4)GlcNAc(b1-3)Gal(b1-4)GlcNAc(b1-3)Gal(b1-4)GlcNAc(b1-3)Gal(b1-4)GlcNAc(b1-2)Man(a1-3)[Gal(b1-4)GlcNAc(b1-3)Gal(b1-4)GlcNAc(b1-3)Gal(b1-4)GlcNAc(b1-3)Gal(b1-4)GlcNAc(b1-3)Gal(b1-4)GlcNAc(b1-2)Man(a1-6)]Man(b1-4)GlcNAc(b1-4)[Fuc(a1-6)]GlcNAc
# Summary of the method: as §1
# [21] = biological target: Gal(b1-4)GlcNAc(b1-3)[Fuc(a1-3)GlcNAc(b1-6)]Gal(b1-4)Glc
# Summary of the method: as §1
# [22] = biological target: Gal(b1-4)GlcNAc(b1-3)[Gal(b1-4)GlcNAc(b1-6)]Gal(b1-4)GlcNAc
# Summary of the method: as §1
# [23] = biological target: Gal(b1-4)GlcNAc6P
# Summary of the method: as §1
# [24] = biological target: Gal3S(b1-4)Glc6S
# Summary of the method: as §1
# [25] = biological target: Gal3S(b1-4)[Fuc(a1-3)]GlcNAc6S
# Summary of the method: as §1
# [26] = biological target: GalNAc(b1-3)GlcNAc
# Summary of the method: as §1
# [27] = biological target: GalNAc3S(b1-4)[Fuc(a1-3)]GlcNAc
# Summary of the method: as §1
# [28] = biological target: GlcA3S(b1-3)Gal(b1-4)GlcNAc(b1-3)Gal(b1-4)Glc
# Summary of the method: as §1
# [29] = biological target: GlcNAc(b1-3)Gal(b1-4)GlcNAc(b1-2)[GlcNAc(b1-3)Gal(b1-4)GlcNAc(b1-6)]Man(a1-6)[GlcNAc(b1-3)Gal(b1-4)GlcNAc(b1-2)Man(a1-3)]Man(b1-4)GlcNAc(b1-4)GlcNAc
# Summary of the method: as §1
# [30] = biological target: GlcNAc(b1-3)Gal(b1-4)GlcNAc(b1-6)[Gal(b1-3)]GalNAc
# Summary of the method: as §1
# [31] = biological target: Man(a1-3)[Man(a1-6)]Man
# Summary of the method: as §1
# [32] = biological target: Neu5Ac(a2-3)Gal(b1-3)GlcNAc(b1-6)GalNAc
# Summary of the method: as §1
# [33] = biological target: Neu5Ac(a2-3)Gal(b1-4)GlcNAc(b1-6)GalNAc
# Summary of the method: as §1
# [34] = biological target: Neu5Ac(a2-6)Gal(b1-4)GlcNAc(b1-2)Man(a1-3)[Man(a1-6)]Man(b1-4)GlcNAc(b1-4)GlcNAc
# Summary of the method: as §1
# [35] = biological target: Neu5Ac(a2-6)Gal(b1-4)GlcNAc(b1-2)Man(a1-3)[Neu5Ac(a2-6)Gal(b1-4)GlcNAc(b1-2)Man(a1-6)]Man(b1-4)GlcNAc(b1-4)GlcNAc
# Summary of the method: as §1
# [36] = biological target: Neu5Ac(a2-6)Gal(b1-4)GlcNAc(b1-3)Gal(b1-3)GlcNAc
# Summary of the method: as §1
# [37] = biological target: Neu5Ac(a2-6)Gal(b1-4)GlcNAc(b1-3)Gal(b1-4)GlcNAc
# Summary of the method: as §1
# [38] = biological target: Neu5Ac(a2-6)GalNAc
# Summary of the method: as §1
# [39] = biological target: Neu5Gc(a2-6)GalNAc
# Summary of the method: as §1
binder,measurement,setting,value
Clec18C (Homo sapiens) (protein) MLHPETSPGRGHLLAVLLALLGTAWAEVWPPQLQEQAPMAGALNRKESFLLLSLHNRLRSWVQPPAADMRRLDWSDSLAQLAQARAALCGTPTPSLASGLWRTLQVGWNMQLLPAGLVSFVEVVSLWFAEGQRYSHAAGECARNATCTHYTQLVWATSSQLGCGRHLCSAGQAAIEAFVCAYSPRGNWEVNGKTIVPYKKGAWCSLCTASVSGCFKAWDHAGGLCEVPRNPCRMSCQNHGRLNISTCHCHCPPGYTGRYCQVRCSLQCVHGRLREEECSCVCDIGYGGAQCATKVHFPFHTCDLRIDGDCFMVSSEADTYYRARMKCQRKGGVLAQIKSQKVQDILAFYLGRLETTNEVIDSDFETRNFWIGLTYKTAKDSFRWATGEHQAFTSFAFGQPDNHGFGNCVELQASAAFNWNNQRCKTRNRYICQFAQEHISRWGPGS,glycan array binding signal (z-score),[1],3.46
same,glycan array binding signal (z-score),[2],0.055
same,glycan array binding signal (z-score),[3],0.124
same,glycan array binding signal (z-score),[4],3.79
same,glycan array binding signal (z-score),[5],-0.032
same,glycan array binding signal (z-score),[6],-0.382
same,glycan array binding signal (z-score),[7],-0.479
same,glycan array binding signal (z-score),[8],-0.261
same,glycan array binding signal (z-score),[9],0.313
same,glycan array binding signal (z-score),[10],1.24
same,glycan array binding signal (z-score),[11],-0.547
same,glycan array binding signal (z-score),[12],-0.443
same,glycan array binding signal (z-score),[13],-0.457
same,glycan array binding signal (z-score),[14],4.42
same,glycan array binding signal (z-score),[15],5.03
same,glycan array binding signal (z-score),[16],1.07
same,glycan array binding signal (z-score),[17],5.75
same,glycan array binding signal (z-score),[18],1.91
same,glycan array binding signal (z-score),[19],-0.276
same,glycan array binding signal (z-score),[20],3.34
same,glycan array binding signal (z-score),[21],-0.356
same,glycan array binding signal (z-score),[22],7.63
same,glycan array binding signal (z-score),[23],5.02
same,glycan array binding signal (z-score),[24],-0.387
same,glycan array binding signal (z-score),[25],-0.116
same,glycan array binding signal (z-score),[26],3.98
same,glycan array binding signal (z-score),[27],-0.342
same,glycan array binding signal (z-score),[28],-0.395
same,glycan array binding signal (z-score),[29],-0.368
same,glycan array binding signal (z-score),[30],-0.398
same,glycan array binding signal (z-score),[31],-0.507
same,glycan array binding signal (z-score),[32],-0.247
same,glycan array binding signal (z-score),[33],3.92
same,glycan array binding signal (z-score),[34],-0.24
same,glycan array binding signal (z-score),[35],0.183
same,glycan array binding signal (z-score),[36],0.131
same,glycan array binding signal (z-score),[37],3.16
same,glycan array binding signal (z-score),[38],5.42
same,glycan array binding signal (z-score),[39],-0.265
